Measurements: PubChem BioAssay AID434970 (Sanford-Burnham Center for Chemical Genomics, 2010)
Screen size: about 11,000 compounds; about 310 (2.8%) were called active. No stated cut-off is given here; in the data, active means activity change below about -85%; inactive means the rest. The entries come from a sample that favours actives as a whole.

tested on: intestinal alkaline phosphatase [Mus musculus]; test: mouse intestinal phosphatase enzyme activation – biochemical, luminescence, single concentration, confirmation (AID 434970); conditions: purified mouse IAP, CDP-Star luminescence, 30 min, at 10 µM; activation factor: measured here: IAP activation factor, stronger effect = higher value; activity change, negative = activation: stronger effect = lower value

Structure (SMILES)	activation factor	activity change, negative = activation
O=C(Cc1ccccc1)Oc1ccccc1N1C(=O)CCC1=O	1.07	-7.1% (inactive)
Cc1cc(C)cc(NC(=S)NC2CC3CCCC(C2)N3Cc2cccs2)c1 (stereo not given)	2.5	-150% (active)
CCOC(=O)c1ccc(N2C(=O)CC(N3CC=C(c4ccc(F)cc4)CC3)C2=O)cc1 (stereo not given)	0.996	0.45% (inactive)
CCOC(=O)c1c(-n2c(C)cc(C=C3C(=O)NC(=S)NC3=O)c2C)sc2c1CCCC2	0.649	35.1% (inactive)
O=C(Cn1cnc2ccccc2c1=O)NCCC(=O)N1CCC2(CC1)OCCO2	1.09	-9.25% (inactive)
Cc1nc2cc(F)ccc2n1C1CCN(Cc2nnnn2CCc2ccccc2)CC1	1.13	-13.2% (inactive)
O=[N+]([O-])c1cc(S(=O)(=O)c2ccc(O)c([N+](=O)[O-])c2)ccc1O	0.471	52.9% (inactive)
CC1(C)CSC(Nc2ccc(F)c(Cl)c2)=N1	0.924	7.6% (inactive)
COc1ccc(P2(=O)Nc3ccccc3N2)cc1	0.951	4.95% (inactive)
CCOP(=O)(C(NC(=O)c1ccccc1Cl)=C(Cl)Cl)c1ccccc1 (stereo not given)	1.07	-6.55% (inactive)
CCc1ccc(N2C(=O)NC(=O)C(Cc3ccc(OC)cc3OC)C2=O)cc1 (stereo not given)	1.06	-5.6% (inactive)
Cc1ccc(CN2C3CCCC2CC(NC(=O)Nc2cccc(F)c2)C3)cc1 (stereo not given)	4.48	-348% (active)
Cc1ccc(CN2C3CCCC2CC(NC(=S)NCc2ccccc2)C3)cc1 (stereo not given)	2.88	-188% (active)
CN1CCN(Cc2cc(C(C)(C)C)c(O)c(C(C)(C)C)c2)CC1	0.944	5.6% (inactive)
COc1ccc(-n2c(=O)[nH]c3ccccc3c2=O)c(OC)c1	1.08	-7.55% (inactive)
CSc1ccc(C(=O)C(C)(C)N2CCOCC2)cc1	0.965	3.5% (inactive)
Cc1cc(NC(=O)COC(=O)c2c(C)nn(Cc3ccccc3)c2Cl)no1	0.971	2.9% (inactive)
CCOc1ccc2nc(N3CCC(C(=O)N4CCC5(CC4)OCCO5)CC3)sc2c1	0.97	3% (inactive)
Clc1ccc(C(c2ccc(Cl)cc2)n2cc[n+](CC(OCc3ccc(Cl)cc3Cl)c3ccc(Cl)cc3Cl)c2)cc1 (stereo not given)	31	-3000% (active)
CC(CO)(CO)N=Cc1c(O)n(-c2cccc3ccccc23)c(=O)[nH]c1=O	1.12	-12.2% (inactive)
